Measurements from PubChem BioAssay.

test: resazurin metabolic signal in HepG2 cells – cell-based, resazurin fluorescence, 24 h, PK04 Diversity Set, profiling panel (AID 1172); settings: HepG2 viability, higher = more signal; further: test concentration not given here

Structure (SMILES)	z-score
CCOC(=O)C1=C(C(=O)OCC)N(S(=O)(=O)CC[Si](C)(C)C)[C@H](c2ccccc2)CC1	0.95
C=CCC(OC(C)=O)[C@@H]1[C@@H](N(Cc2cc3ccccc3o2)C(=O)c2ccc(-c3ccccc3)cc2)c2cc(OCCCO)ccc2N1C(=O)c1ccc2ccccc2n1 (some centres not stated)	-0.0694
O=C1O[C@@H](c2ccccc2)[C@@H](c2ccccc2)N2[C@@H](c3ccc(O)cc3)[C@]3(C(=O)Nc4ccc(C#CC5=CCCCC5)cc43)[C@@H](C(=O)N3CCCCCCC3)[C@H]12	-0.109
COCCOC(=O)N1C(=O)[C@@]2(c3cc(C#CCC(C(=O)OC)C(=O)OC)ccc31)[C@H](C(=O)N1CCc3cc(OC)c(OC)cc3C1)[C@H]1C(=O)O[C@H](c3ccccc3)[C@H](c3ccccc3)N1[C@@H]2c1ccc(O)cc1	0.227
C=C(/C(=C/C[C@H](OC(=O)c1ccncc1)c1ccccc1OCCO)c1cc(C(=O)OC)ccc1OC)C(C)C	0.456
NCCCC[C@@H]1NC(=O)[C@H]2C[C@@H](C(=O)O)[C@@H](c3cccc(OCCO)c3)N2C1=O	-0.578
CCCCN1CC=CC23O[C@@H]4/C=C\CCC(C)OC(=O)C4[C@H]2C(=O)N(C(C)CO)[C@@H]3C1=O (some centres not stated)	0.0172
CC(=O)c1ccc(C(O)C2C=CC3C(=O)NC(=O)C3N2Nc2ccc(Cl)cc2Cl)cc1 (configuration not stated)	-1.16
C[N+](C)(C)CCCC[C@@H]1NC(=O)[C@H]2C[C@@H](C(=O)NCCCCCNC(=O)CS)[C@@H](c3ccc(O)cc3)N2C1=O	-0.532
CN(C)CCCCNC(=O)[C@H]1C[C@H]2C(=O)N[C@@H](Cc3ccccc3)C(=O)N2[C@H]1c1cccc(OCCO)c1	1.36
NC(=O)NCC#Cc1ccc2c(c1)[C@]1(C(=O)N2)[C@H](C(=O)Nc2nc3ccccc3s2)[C@H]2C(=O)O[C@H](c3ccccc3)[C@H](c3ccccc3)N2[C@@H]1c1ccc(OCCO)cc1	1.1
CC(C)CNC(=O)[C@@H]1c2ccccc2C(=O)N(Cc2ccccc2Cl)[C@H]1c1ccc(CO)cc1	0.611
C=CCNC(=O)[C@H]1[C@@H]2C(=O)O[C@@H](c3ccccc3)[C@@H](c3ccccc3)N2[C@@H](c2ccc(O)cc2)[C@]12C(=O)Nc1ccc(C#CC3=CCCCC3)cc12	-0.118
CN(C)C(=O)[C@]1(Cc2ccccc2CN=[N+]=[N-])N=C(c2ccc(OCCCO)cc2)O[C@@H]1c1ccccc1N=[N+]=[N-]	0.142
COCCn1c(C(=O)N2CCCC2)cc2c1C[C@H]1CN(C(=O)c3ccccc3)[C@@](Cc3ccccc3)(C(=O)OC)[C@@H]21	-0.171
CCCC[C@@H](O)C1=C(COC)Cn2c(=O)n(-c3ccccc3)c(=O)n2[C@H]1CO	-0.603
CN(C)C(=O)[C@]1(Cc2ccccc2)N=C(c2ccc(OCCCO)cc2)O[C@@H]1c1ccccc1	0.0784
COc1ccc([Si](C)(C)[C@H]2[C@H](CCO)O[C@@]3(C(=O)N(Cc4ccc(N5CCOC5=O)cc4)c4ccccc43)[C@@H]2C)cc1	-0.667
C=CCC(OC(C)=O)[C@@H]1[C@@H](N(Cc2cccc3ccccc23)C(=O)c2ccc(-c3ccccc3)cc2)c2cc(OCCCO)ccc2N1C(=O)c1ccc2ccccc2n1 (some centres not stated)	-0.0049
C=CC[C@@]1(C(=O)O)N=C(c2ccc(OCCCO)cc2)O[C@@H]1c1ccccc1CN=[N+]=[N-]	0.793
COC(=O)c1c(CC[C@@H](CO)NC(=O)N[C@@H](Cc2ccccc2)Cn2cc(-c3cncn3C)nn2)oc(C(C)=O)c1C(=O)OC	-0.649
COC(=O)Cn1c(C(=O)N(C)C)cc2c1C[C@H]1CN(C(=O)c3ccccc3)[C@@](Cc3ccc(OC)cc3)(C(=O)OC)[C@@H]21	-0.708
CCCC=C(CCC)[C@@H](NS(=O)(=O)c1ccc(Cl)cc1)c1ccccc1	1.1
COc1ccc(CCNC(=O)[C@@H]2c3ccccc3C(=O)N(CC34CC5CC(CC(C5)C3)C4)[C@H]2c2ccc(CO)cc2)cc1	0.556
NC(=O)N1C(=O)C2C(C1=O)C1C=C(CCCO)C2C(c2ccc(CN3CCCC3)cc2)N1Cc1cccc(OC(F)(F)F)c1 (configuration not stated)	-0.708
COc1ccc([Si](C)(C)[C@H]2[C@H](CCn3cc([C@H](O)c4ccccc4)nn3)O[C@@]3(C(=O)N(c4ccccc4)c4ccccc43)[C@@H]2C)cc1	0.378
CCCC=C(CCC)[C@@H](NC(=O)c1ccccc1)c1ccc(C(=O)OC)cc1	0.295
